The list is not random: actives were taken first. Their share in the collection is about 21%.
Shiga inhibitor – blocks Shiga toxin action in Vero cells | Vero cells, Shiga toxin protein synthesis inhibition reporter | inhibition, % at 38.7 µM | 290,000 tested, 9.2% active | AID 2315; in the data active = inhibition mostly above about 28%, no sharp cut-off; inactive = mostly below about 43%; note: 0% is about no effect
Pf growth 96h – inhibits malaria parasite growth, 96 h | AID 504834 | 320,000 tested, 6.9% active | P. falciparum luciferase reporter growth, 96 h | Potency, µM (top dose mostly 28.7 µM), inactives show at the top dose activity change, negative = inhibition, most hits filed as inhibitors; active = well fitted inhibition curve with a large enough effect; inconclusive = small, poorly fitted or top-dose-only effect, or another doubt; inactive = no such curve, though single readings can be large or run the other way; note: potency is the fitted concentration of half-maximal effect; % is set by controls: 0 for no effect and ±100 for the full control effect
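P. falciparum expressing integrated firefly luciferase grown in erythrocytes (2% hematocrit, 0.05% parasitemia final) with compounds for 96 hours at 37 C, 5% CO2. Growth inhibition read as loss of luminescence after adding luciferase detection reagent.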
Cycloheximide cs – affects cycloheximide protein synthesis inhibition readout, counter-screen; max response, %; cell reporter, cycloheximide protein synthesis inhibition counterscreen; AID 2314; 300,000 tested, 12% active; in the data active = max response mostly above about 13%, no sharp cut-off; inactive = mostly below about 14%; note: read at 38.3 µM for the half of the compounds with a filed dose; 0% is about no effect
Pf growth 48h – inhibits P. falciparum growth in the first generation, 48 h; P. falciparum luciferase growth in erythrocytes, 48 h; Potency, µM (top dose mostly 28.7 µM), for inactives: at the top dose activity change, negative = inhibition, usual class: inhibitors; 310,000 tested, 5.9% active; AID 504832; active = well fitted inhibition curve with a large enough effect; inconclusive = small, poorly fitted or top-dose-only effect, or another doubt; inactive = no such curve, though single readings can be large or run the other way; note: potency is the fitted concentration of half-maximal effect; % is set by controls: 0 for no effect and ±100 for the full control effect
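Firefly luciferase activity from engineered P. falciparum reports growth; inhibitors lower the luminescent signal. Cultures contained 2% hematocrit erythrocytes at 0.1% final parasitemia.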
NS1 inh – influenza NS1 inhibition; Potency, µM (titrated, usually from 46.1 µM), inactives show at the highest dose activity, positive = more growth; 270,000 tested, 0.4% active; AID 2326; note: potency is the fitted concentration of half-maximal effect; actives are rising curves; nearly all actives have a fitted effect of over 50% in size
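In this qHTS, NS1 from influenza A is expressed in budding yeast, where it slows growth. Cells are switched from glucose to 2% galactose medium (pH 6.0, -URA), treated with compound, and growth recovery is read at OD600.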
SARS PLP yeast – blocks SARS-CoV papain-like protease in a yeast assay. Potency, µM (doses to about 32.9 µM), for inactives: at the top dose activity, positive = growth rescue, actives largely listed as activators. AID 485353. S. cerevisiae expressing SARS-CoV PLpro, growth rescue. 330,000 tested, 0.19% active; note: potency is the fitted concentration of half-maximal effect; 0% is about no effect; nearly all actives have a fitted effect of over 55% in size
* hit, by the source's call; [ ] = another dose, or the depositor's remark. Unless noted, calls come from the whole dose curve.

CN(C)CCNC(=O)c1cc2sc3ccccc3c2s1 was read as Shiga inhibitor 85*, Pf growth 96h inconclusive, Cycloheximide cs 40*, Pf growth 48h inconclusive and SARS PLP yeast -3%.
`OCc1ccccn1` gave Pf growth 96h 13% and Pf growth 48h 6%.
Screening CCn1c(SCC(=O)Nc2cccc(C)n2)nc2c1c(=O)n(C)c(=O)n2C returned Shiga inhibitor 22, Pf growth 96h 61%, Cycloheximide cs -1, Pf growth 48h 0%, NS1 inh 0% and SARS PLP yeast 2%.
Cc1ccc2nc(NC(=O)CCn3c(=O)sc4ccccc43)sc2c1 was read as Shiga inhibitor 11, Pf growth 96h 18%, Cycloheximide cs 1, Pf growth 48h 1%, NS1 inh 4% and SARS PLP yeast -20%.
COc1cccc(OC)c1C(=O)Oc1ccc2c(c1)O/C(=C\c1ccncc1)C2=O was read as Shiga inhibitor -6, Pf growth 96h -70%, Cycloheximide cs -2, Pf growth 48h inconclusive, NS1 inh 21% and SARS PLP yeast 0%.
Screening CCc1ccc(NC(=O)CCC(=O)N2CCSc3ccccc32)cc1 returned Shiga inhibitor -4, Pf growth 96h -12%, Cycloheximide cs 2, Pf growth 48h -4%, NS1 inh -51% and SARS PLP yeast -7%.
CN1CCN(CCCNC(=O)C2CCN(c3nnc(-n4cccc4)s3)CC2)CC1 was read as Shiga inhibitor -8, Pf growth 96h 10%, Cycloheximide cs -4, Pf growth 48h -5%, NS1 inh 13% and SARS PLP yeast 0%.
`O=C(NCCCl)Nc1ccc(Cl)c([N+](=O)[O-])c1` gave Shiga inhibitor -18, Pf growth 96h inconclusive, Cycloheximide cs -2, Pf growth 48h -32%, NS1 inh 6% and SARS PLP yeast -4%.
CC1CN(C(=O)c2cccc(S(=O)(=O)N3CCN(c4ccccc4)CC3)c2)CC(C)O1 (stereo not drawn) was read as Pf growth 96h 13%, Pf growth 48h 14% and SARS PLP yeast -8%.
For Cc1cc(C)n(C(=O)/C=C/c2cccs2)n1 the results were Shiga inhibitor 64*, Pf growth 96h 10%, Cycloheximide cs 29*, Pf growth 48h 25%, NS1 inh -8% and SARS PLP yeast 1%.
For Cn1nc(C(F)(F)F)c(-c2ccc(F)cc2)c1NC(=O)Nc1ccc(F)cc1 the results were Shiga inhibitor -6, Pf growth 96h 0.47µM*, Cycloheximide cs 2, Pf growth 48h 0.83µM*, NS1 inh 2% and SARS PLP yeast 0%.
Screening CC1Cc2cc(S(=O)(=O)N3CCC(C(N)=O)CC3)ccc2N1C(=O)C1CC1 (stereo not drawn) returned Shiga inhibitor 1, Pf growth 96h 12µM*, Cycloheximide cs 11, Pf growth 48h 0%, NS1 inh -13% and SARS PLP yeast 3%.
Screening N#CCC(=O)N/N=C/c1cccc(Oc2ccccc2)c1 returned Shiga inhibitor 2, Pf growth 96h -3%, Cycloheximide cs 10, Pf growth 48h 247%, NS1 inh inconclusive and SARS PLP yeast 0%.
For O=[N+]([O-])c1cc(C(F)(F)F)ccc1N1CCCC(O)C1 (stereo not drawn) the results were Shiga inhibitor 16, Pf growth 96h 10%, Cycloheximide cs 2, Pf growth 48h 8% and SARS PLP yeast 0%.
Screening O=C(Nc1ccccc1F)c1ccc(CN2CCc3ccccc3C2)cc1 returned Shiga inhibitor 27, Pf growth 96h -3%, Cycloheximide cs 20*, Pf growth 48h 5%, NS1 inh -14% and SARS PLP yeast -7%.
For COc1ccc(C2=NOC(C(=O)NC(C)(C)C)C2)cc1 (stereo not drawn) the results were Shiga inhibitor 17, Pf growth 96h inconclusive, Cycloheximide cs 3, Pf growth 48h 3%, NS1 inh 2% and SARS PLP yeast -11%.
Screening Cc1nc(SCC(=O)Nc2ccc(CN3CCCC3)cc2)c2c(C)c(C)sc2n1 returned Pf growth 96h 13µM*, Pf growth 48h 9.3µM* and SARS PLP yeast 6%.
`CCCn1cnc2cc(NCc3ccc(Br)cc3)ccc21` gave Shiga inhibitor 64*, Pf growth 96h -2%, Cycloheximide cs 29*, Pf growth 48h -62%, NS1 inh -9% and SARS PLP yeast -2%.
For CC[N+](C)(CC)CCN1C(=O)c2ccccc2S1(=O)=O the results were NS1 inh -3%.
For CC(CC(=O)Nc1cccc(F)c1)S(=O)(=O)c1ccc2c(c1)NC(=O)CO2 (stereo not drawn) the results were Shiga inhibitor -4, Pf growth 96h -8%, Cycloheximide cs 11, Pf growth 48h 9%, NS1 inh -1% and SARS PLP yeast 2%.
`CCN1C(=O)c2ccccc2Sc2ccc(C(=O)NCCCN(CC(C)C)CC(C)C)cc21` gave Shiga inhibitor -3, Pf growth 96h 27%, Cycloheximide cs 23, Pf growth 48h 10µM*, NS1 inh 5% and SARS PLP yeast 1%.
`CCOC(=O)c1sc2nccc(N(C)C)c2c1N=CNOC` gave Shiga inhibitor -19, Pf growth 96h -95%, Cycloheximide cs -5, NS1 inh -15% and SARS PLP yeast 4%.
Screening O=C(Nc1ccc(NC(=O)c2ccco2)c(Cl)c1)c1ccccc1 returned Shiga inhibitor 79*, Pf growth 96h 50%, Cycloheximide cs 47*, Pf growth 48h 26%, NS1 inh 2% and SARS PLP yeast -2%.
Screening N#C/C(=C\c1ccc(-c2ccc(C(=O)O)cc2)o1)C(=O)Nc1ccc(F)cc1 returned Shiga inhibitor 21, Pf growth 96h 9.3µM*, Cycloheximide cs -3, Pf growth 48h -17%, NS1 inh 2% and SARS PLP yeast 1%.
`CCOC(=O)N1CCN(C(=S)Nc2cc(S(=O)(=O)N3CCOCC3)ccc2Cl)CC1` gave Shiga inhibitor -3, Pf growth 96h 2%, Cycloheximide cs -3, Pf growth 48h -12%, NS1 inh -2% and SARS PLP yeast 0%.
For O=C(Cn1nc(C(=O)O)c2ccccc2c1=O)Nc1cc(C(F)(F)F)ccc1-n1cncn1 the results were Pf growth 96h -5%, Pf growth 48h -24% and SARS PLP yeast -2%.
For O=C(OCC(=O)c1ccc[nH]1)c1ccc2ccccc2n1 the results were Shiga inhibitor 18, Pf growth 96h 35%, Cycloheximide cs 19*, Pf growth 48h -2% and SARS PLP yeast -5%.
For COc1cc(C(C)=O)ccc1OCc1nnc(-c2ccccc2Br)o1 the results were Shiga inhibitor 60*, Pf growth 96h inconclusive, Cycloheximide cs 16*, Pf growth 48h inconclusive, NS1 inh -8% and SARS PLP yeast -4%.

Source: PubChem BioAssay
